Measurements as given in the supplement of paper PMC10849652.
The full data set covers some 7,900 targets. This sample favours those with a hit. About 0.6% of all pairs of compound and target were hits.

Key:
Assay in all cases: log2 fold change, soluble protein after heating vs DMSO (PISA); higher = thermal stabilisation; K562 cells, 10 uM, 30 min; active = over 0.2 and 3.5 SD of the protein, either way, in both replicates (recomputed)
[1] = compound: C1=CC=C(C=C1)[C@H](COC2=CC3=C(C=C2)NC(=O)N3)NC(=O)C4=CC=CN(C4=O)CC5=CC(=C(C=C5)F)F
Procedure, shortened: (§1)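 Soluble protein was quantified by TMTpro 16plex LC-MS/MS after channel sums were equalised. It was obtained as the supernatant after 21,000xg for 90 min from pooled aliquots of K562 cells (2×10^6 cells/mL, 10 μM compound, 30 min) heated for 3 min across 48°C-58°C and extracted in PBS with 0.5% NP-40 at 4°C. Thermal stability values are relative to control samples and come from duplicates. They are given as log2 fold changes.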

[2] = compound: CC1=C(SC2=C1C(=N[C@H](C3=NN=C(N32)C)CC(=O)N)C4=CC=C(C=C4)Cl)C
Procedure, shortened: as §1

[3] = compound: CC1=C2C(=CC=C1)N=C(N(C2=O)C3=CC=CC=C3C)CN4C=NC5=C(N=CN=C54)N
Procedure, shortened: as §1

[4] = compound: Cc1sc2c(c1C)C(c1ccc(Cl)cc1)=N[C@@H](CC(=O)OC(C)(C)C)c1nnc(C)n1-2
Procedure, shortened: as §1

[5] = compound: c1ccc([C@@H]2C[C@H]2NC2CCNCC2)cc1
Procedure, shortened: as §1

Measured: log2 fold change

KLC2 (UniProt Q9H0B6)
Sequence of UniProt Q9H0B6 (Q9H0B6 whole entry, looked up): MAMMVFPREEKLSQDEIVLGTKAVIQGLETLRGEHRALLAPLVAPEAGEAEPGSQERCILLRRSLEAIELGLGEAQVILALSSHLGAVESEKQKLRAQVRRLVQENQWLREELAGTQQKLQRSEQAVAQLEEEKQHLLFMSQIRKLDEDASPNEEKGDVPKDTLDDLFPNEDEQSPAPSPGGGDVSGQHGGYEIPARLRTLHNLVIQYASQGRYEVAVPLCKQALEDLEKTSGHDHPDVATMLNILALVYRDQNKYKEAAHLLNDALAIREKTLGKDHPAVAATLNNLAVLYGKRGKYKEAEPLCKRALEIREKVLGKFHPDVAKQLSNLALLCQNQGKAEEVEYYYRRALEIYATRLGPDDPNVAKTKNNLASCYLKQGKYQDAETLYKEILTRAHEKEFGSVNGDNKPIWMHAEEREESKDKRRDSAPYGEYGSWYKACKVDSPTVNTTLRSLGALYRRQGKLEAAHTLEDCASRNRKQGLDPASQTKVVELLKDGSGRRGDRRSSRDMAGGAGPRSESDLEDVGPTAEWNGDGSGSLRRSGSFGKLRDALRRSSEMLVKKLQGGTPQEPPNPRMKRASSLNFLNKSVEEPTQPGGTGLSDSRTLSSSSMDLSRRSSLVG
inactive: [1] -0.046 | [2] 0.085 | [3] 0.118 | [4] 0.032 | [5] 0

LAPTM4B (UniProt Q86VI4)
inactive: [1] -0.12

LMNA (UniProt P02545)
inactive: [1] 0.043 | [2] -0.016 | [3] -0.044 | [4] -0.017 | [5] 0.052

LOX (UniProt P28300)
inactive: [1] -0.113

MAPKAPK2 (UniProt P49137)
Sequence of UniProt P49137 (P49137 whole entry, looked up): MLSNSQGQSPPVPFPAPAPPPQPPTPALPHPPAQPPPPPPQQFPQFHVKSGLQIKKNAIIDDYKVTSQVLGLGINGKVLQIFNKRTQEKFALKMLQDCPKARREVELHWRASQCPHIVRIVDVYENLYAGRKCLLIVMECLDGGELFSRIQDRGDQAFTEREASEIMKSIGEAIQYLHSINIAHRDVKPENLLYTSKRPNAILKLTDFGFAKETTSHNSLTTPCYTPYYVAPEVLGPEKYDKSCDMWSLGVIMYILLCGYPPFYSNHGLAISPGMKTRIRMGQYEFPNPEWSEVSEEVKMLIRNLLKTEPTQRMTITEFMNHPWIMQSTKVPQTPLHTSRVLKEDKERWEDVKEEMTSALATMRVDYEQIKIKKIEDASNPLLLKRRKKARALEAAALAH
inactive: [1] -0.047 | [2] 0.064 | [3] 0.012 | [4] 0.013 | [5] -0.056

KIF2C (UniProt Q99661)
Sequence of UniProt Q99661 (Q99661 whole entry, looked up): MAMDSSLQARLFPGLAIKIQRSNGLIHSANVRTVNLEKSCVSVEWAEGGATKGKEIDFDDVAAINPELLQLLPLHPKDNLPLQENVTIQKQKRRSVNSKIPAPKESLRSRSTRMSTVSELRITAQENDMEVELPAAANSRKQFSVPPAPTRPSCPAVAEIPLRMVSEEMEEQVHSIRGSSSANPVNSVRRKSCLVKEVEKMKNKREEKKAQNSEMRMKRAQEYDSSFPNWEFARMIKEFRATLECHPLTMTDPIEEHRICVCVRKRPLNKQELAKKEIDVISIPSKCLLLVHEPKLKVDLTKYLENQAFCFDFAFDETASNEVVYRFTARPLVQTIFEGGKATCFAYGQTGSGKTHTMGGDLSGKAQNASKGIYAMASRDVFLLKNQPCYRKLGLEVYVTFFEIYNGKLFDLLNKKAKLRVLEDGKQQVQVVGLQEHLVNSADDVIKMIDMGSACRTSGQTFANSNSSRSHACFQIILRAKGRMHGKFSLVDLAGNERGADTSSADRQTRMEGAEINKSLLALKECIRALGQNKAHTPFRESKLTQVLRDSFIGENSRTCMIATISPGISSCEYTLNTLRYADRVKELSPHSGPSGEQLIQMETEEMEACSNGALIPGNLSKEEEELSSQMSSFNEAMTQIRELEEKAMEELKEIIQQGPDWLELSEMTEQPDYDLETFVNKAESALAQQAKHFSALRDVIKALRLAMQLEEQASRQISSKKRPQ
inactive: [1] -0.062 | [2] -0.021 | [3] 0.094 | [4] 0.002 | [5] -0.029

KNTC1 (UniProt P50748)
inactive: [1] -0.079 | [2] 0.011 | [3] 0.106 | [4] -0.011 | [5] -0.008

MFSD11 (UniProt O43934)
inactive: [1] 0.04 | [2] 0.11 | [3] 0.104 | [4] -0.03 | [5] -0.049

MIEF1 (UniProt Q9NQG6)
inactive: [1] -0.043 | [2] 0.053 | [3] 0.047 | [4] -0.024 | [5] -0.054

KCTD10 (UniProt Q9H3F6)
Sequence of UniProt Q9H3F6 (Q9H3F6 whole entry, looked up): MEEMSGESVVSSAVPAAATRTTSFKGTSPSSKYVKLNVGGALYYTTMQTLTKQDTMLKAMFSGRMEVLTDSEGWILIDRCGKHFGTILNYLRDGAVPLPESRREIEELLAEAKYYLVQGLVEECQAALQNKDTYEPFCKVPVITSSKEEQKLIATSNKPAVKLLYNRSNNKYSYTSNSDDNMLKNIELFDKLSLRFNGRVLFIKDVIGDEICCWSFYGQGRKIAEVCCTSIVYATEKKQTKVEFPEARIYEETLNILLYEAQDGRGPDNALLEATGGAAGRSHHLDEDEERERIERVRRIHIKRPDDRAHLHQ
inactive: [1] -0.014 | [2] -0.009 | [3] 0.007 | [4] -0.01 | [5] 0.03

IRAK4 (UniProt Q9NWZ3)
inactive: [1] -0.077 | [2] -0.006 | [3] 0.009 | [4] -0.012 | [5] -0.056

MAPK14 isoform 2 (UniProt Q16539)
inactive: [1] -0.067 | [2] 0.139 | [3] 0.077 | [4] -0.011 | [5] -0.043

LRPPRC (UniProt P42704)
inactive: [1] -0.312 | [2] -0.059 | [3] 0.257 | [4] -0.031 | [5] -0.05

IPO7 (UniProt O95373)
Sequence of UniProt O95373 (O95373 whole entry, looked up): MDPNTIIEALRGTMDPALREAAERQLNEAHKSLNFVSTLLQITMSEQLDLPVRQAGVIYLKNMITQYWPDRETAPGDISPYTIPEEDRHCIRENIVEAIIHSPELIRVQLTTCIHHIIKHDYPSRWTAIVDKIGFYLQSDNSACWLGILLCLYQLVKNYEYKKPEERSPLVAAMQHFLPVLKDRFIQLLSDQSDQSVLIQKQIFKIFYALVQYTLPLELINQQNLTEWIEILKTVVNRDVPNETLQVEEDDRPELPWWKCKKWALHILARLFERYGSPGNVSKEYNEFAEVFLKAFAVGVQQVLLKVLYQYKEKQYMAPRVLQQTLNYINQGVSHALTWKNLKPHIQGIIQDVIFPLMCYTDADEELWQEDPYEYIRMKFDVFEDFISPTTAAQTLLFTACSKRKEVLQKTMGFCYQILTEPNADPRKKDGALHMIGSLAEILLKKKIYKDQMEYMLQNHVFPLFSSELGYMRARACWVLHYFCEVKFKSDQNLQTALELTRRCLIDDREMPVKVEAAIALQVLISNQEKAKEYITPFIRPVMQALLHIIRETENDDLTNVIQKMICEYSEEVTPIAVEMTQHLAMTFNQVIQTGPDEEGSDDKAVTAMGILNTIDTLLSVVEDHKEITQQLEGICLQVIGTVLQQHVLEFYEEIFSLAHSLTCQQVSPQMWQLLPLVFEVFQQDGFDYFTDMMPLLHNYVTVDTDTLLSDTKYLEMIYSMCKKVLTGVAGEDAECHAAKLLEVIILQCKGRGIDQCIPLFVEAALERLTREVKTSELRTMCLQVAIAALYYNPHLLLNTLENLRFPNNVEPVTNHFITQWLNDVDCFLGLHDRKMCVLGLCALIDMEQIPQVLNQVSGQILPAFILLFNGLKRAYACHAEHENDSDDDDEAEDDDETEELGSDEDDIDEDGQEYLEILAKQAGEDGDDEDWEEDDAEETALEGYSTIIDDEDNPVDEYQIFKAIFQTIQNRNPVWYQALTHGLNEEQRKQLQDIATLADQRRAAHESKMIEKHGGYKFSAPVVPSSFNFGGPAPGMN
inactive: [1] -0.082 | [2] 0.031 | [3] 0.069 | [4] -0.025 | [5] 0.003

LENG8 (UniProt Q96PV6)
inactive: [1] 0.036 | [2] 0.177 | [3] -0.356 | [4] -0.028 | [5] 0.022

LPCAT3 (UniProt Q6P1A2)
Sequence of UniProt Q6P1A2 (Q6P1A2 whole entry, looked up): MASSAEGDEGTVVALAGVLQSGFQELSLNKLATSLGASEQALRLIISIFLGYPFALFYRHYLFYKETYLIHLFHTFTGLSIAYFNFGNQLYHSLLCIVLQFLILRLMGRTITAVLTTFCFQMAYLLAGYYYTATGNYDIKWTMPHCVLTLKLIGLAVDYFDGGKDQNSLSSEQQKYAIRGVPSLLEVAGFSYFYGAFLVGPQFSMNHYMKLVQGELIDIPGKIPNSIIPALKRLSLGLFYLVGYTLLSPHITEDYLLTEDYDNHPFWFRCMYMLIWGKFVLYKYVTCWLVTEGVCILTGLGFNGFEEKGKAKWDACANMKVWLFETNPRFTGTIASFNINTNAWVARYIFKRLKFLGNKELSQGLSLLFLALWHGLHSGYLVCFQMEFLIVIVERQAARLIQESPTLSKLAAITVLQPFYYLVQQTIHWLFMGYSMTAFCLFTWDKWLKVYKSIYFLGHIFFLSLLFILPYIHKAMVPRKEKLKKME
inactive: [1] 0.019 | [2] 0.071 | [3] -0.011 | [4] -0.093 | [5] -0.052

MFSD5 isoform 2 (UniProt Q6N075)
Sequence of UniProt Q6N075 (Q6N075 whole entry, looked up): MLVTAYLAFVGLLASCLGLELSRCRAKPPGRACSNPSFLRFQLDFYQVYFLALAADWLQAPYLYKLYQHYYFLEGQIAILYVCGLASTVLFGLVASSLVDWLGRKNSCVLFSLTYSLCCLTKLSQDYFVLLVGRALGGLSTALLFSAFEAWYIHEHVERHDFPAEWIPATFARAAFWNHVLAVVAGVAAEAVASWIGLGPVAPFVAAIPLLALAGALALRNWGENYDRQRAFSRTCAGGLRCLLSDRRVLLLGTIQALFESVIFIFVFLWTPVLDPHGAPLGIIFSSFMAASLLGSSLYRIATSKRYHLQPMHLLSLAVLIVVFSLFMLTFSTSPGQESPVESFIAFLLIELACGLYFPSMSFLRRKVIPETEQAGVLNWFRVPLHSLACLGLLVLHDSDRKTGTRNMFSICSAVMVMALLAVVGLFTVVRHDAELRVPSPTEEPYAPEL
inactive: [1] 0.071 | [2] 0.08 | [3] 0.112 | [4] -0.049 | [5] -0.055

MAPK14 (UniProt Q16539)
inactive: [1] -0.01 | [2] 0.153 | [3] 0.061 | [4] -0.03 | [5] -0.089

LAMP2 isoform 2 (UniProt P13473)
inactive: [1] 0.051 | [2] -0.015 | [3] 0.04 | [4] 0.052 | [5] 0.007

LSR (UniProt Q86X29)
inactive: [1] -0.016 | [2] 0.033 | [3] 0.006 | [4] -0.034 | [5] 0.015

ITPRIP (UniProt Q8IWB1)
Sequence of UniProt Q8IWB1 (Q8IWB1 whole entry, looked up): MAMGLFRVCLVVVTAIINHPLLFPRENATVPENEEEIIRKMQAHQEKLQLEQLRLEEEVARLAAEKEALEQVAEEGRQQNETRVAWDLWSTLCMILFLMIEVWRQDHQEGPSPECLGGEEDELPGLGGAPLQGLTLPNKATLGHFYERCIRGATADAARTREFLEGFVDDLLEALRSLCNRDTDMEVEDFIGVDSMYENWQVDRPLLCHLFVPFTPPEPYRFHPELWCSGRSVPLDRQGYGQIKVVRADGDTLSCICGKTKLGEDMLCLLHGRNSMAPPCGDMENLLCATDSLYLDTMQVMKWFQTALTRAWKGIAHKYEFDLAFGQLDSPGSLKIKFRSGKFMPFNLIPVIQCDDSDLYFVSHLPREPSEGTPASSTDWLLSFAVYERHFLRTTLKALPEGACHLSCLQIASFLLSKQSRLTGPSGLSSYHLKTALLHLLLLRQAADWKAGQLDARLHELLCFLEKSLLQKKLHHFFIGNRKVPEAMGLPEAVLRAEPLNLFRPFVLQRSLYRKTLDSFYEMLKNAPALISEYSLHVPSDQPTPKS
inactive: [1] -0.024 | [2] 0.096 | [3] 0.054 | [4] -0.081 | [5] 0.027

KDELR2 (UniProt P33947)
inactive: [1] -0.038 | [2] -0.015 | [3] 0.076 | [4] -0.137 | [5] 0.115

MDC1 (UniProt Q14676)
inactive: [1] -0.005 | [2] -0.045 | [3] -0.092 | [4] 0.068 | [5] 0.04

MAGEA9 (UniProt P43362)
Sequence of UniProt P43362 (P43362 whole entry, looked up): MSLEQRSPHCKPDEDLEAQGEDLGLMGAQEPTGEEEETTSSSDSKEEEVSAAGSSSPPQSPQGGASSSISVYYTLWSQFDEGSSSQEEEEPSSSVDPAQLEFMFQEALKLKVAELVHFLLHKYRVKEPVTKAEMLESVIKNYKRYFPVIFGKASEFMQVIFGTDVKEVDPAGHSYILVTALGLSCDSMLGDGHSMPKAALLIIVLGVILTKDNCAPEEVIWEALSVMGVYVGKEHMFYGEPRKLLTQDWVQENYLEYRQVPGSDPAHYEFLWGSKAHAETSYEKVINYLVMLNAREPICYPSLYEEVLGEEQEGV
inactive: [1] 0.046 | [2] -0.03 | [3] 0.047 | [4] -0.055 | [5] -0.067

IGFBP2 (UniProt P18065)
inactive: [1] -0.121 | [2] -0.101 | [3] 0.131 | [4] -0.295 | [5] 0.062
